# Experimental data taken from the supplement of paper PMC3334620.
# Over roughly 33,000 sequences, “E-score (-0.5 to 0.5)” has its median near -0.035; the highest 2% begin near 0.34. Many of the other results were omitted from the sample, so the highest values are more common in it than they were.
# Molecular target: T1, Mot3 (UniProt P54785)
# T1 sequence: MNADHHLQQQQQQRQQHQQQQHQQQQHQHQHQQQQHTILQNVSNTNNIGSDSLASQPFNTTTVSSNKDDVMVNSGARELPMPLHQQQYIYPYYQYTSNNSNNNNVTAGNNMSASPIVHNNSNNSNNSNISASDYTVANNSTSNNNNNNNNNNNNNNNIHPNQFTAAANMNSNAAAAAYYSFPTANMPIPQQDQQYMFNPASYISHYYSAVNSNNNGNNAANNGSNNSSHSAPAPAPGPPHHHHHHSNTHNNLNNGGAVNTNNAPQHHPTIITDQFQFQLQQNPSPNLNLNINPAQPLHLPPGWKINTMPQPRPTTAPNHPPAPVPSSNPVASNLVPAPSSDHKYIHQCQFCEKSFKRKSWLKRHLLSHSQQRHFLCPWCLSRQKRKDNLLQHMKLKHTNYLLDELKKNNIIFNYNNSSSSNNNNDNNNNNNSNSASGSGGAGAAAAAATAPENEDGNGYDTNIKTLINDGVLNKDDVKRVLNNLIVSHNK
# Test: PBM E-score (8-mer binding enrichment) (E-score (-0.5 to 0.5)); higher = stronger / more preferred TF binding
# Conditions: protein concentration: 200 nM; construct: GST-full length
# Description: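 Universal 'all 10-mer' protein binding microarrays (Agilent AMADID 015681) probed with GST-tagged S. cerevisiae TFs (full-length or DBD) made by in vitro transcription/translation (PURExpress), about 100-200 nM. Bound TF was detected with fluorescent anti-GST. Each ungapped 8-mer (which stands for itself and its reverse complement) is scored by the PBM enrichment score (E-score), a modified Wilcoxon-Mann-Whitney statistic from -0.5 to +0.5, computed with the Universal PBM Analysis Suite. Scale: above 0.35 generally sequence-specific binding.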
row,Sequence,PBM E-score
1,ATGACACA,0.313
2,GTGAAAAA,0.155
3,ATCCACGG,-0.0193
4,AAGAACGG,-0.266
5,GCACAACC,-0.0592
6,CCAGGCCA,-0.29
7,GCTGTCGA,-0.12
8,GCTTATCC,-0.179
9,CGCACTGC,-0.0709
10,AGGAACGA,0.44
11,ATCAATGC,-0.189
12,AAGGCGCA,0.336
13,GGTGTAAC,0.164
14,ACAAAAGA,0.166
15,CTTTGGCC,0.0624
16,AATACGCG,0.354
17,CGATTACA,0.357
18,AATTACAT,0.419
19,GTAATTAC,0.378
20,ATGTTTAA,0.285
21,ATGCCCAA,-0.0977
22,AAGGGTAT,-0.018
23,ACACTACC,-0.089
24,CGTTGATA,0.114
25,GGTGTTAA,0.28

row,Sequence,PBM E-score
1,AACGGTTC,-0.172
2,GTTAGGGA,-0.113
3,ATAACATG,0.36
4,GGGAAACC,-0.00353
5,CTTGATAC,0.00505
6,AGGGACTG,-0.226
7,GTTCGCCA,-0.103
8,ATGTAACC,0.166
9,AGCGAAGC,-0.0443
10,CGCATGTC,0.146
11,GGCGTGTA,0.383
12,GTGTACAA,0.325
13,ACACCTAA,0.168
14,GGTGCCGA,0.0164
15,GCGTAACA,0.196
16,CGTATTTC,0.215
17,AGGCTCGG,0.146
18,CGCCCAAG,-0.105
19,AACACGCA,0.326
20,AAGGTATG,0.0554
21,AGCACCTA,0.199
22,CTTATGTC,0.0522
23,GCGTGTCA,0.305
24,CGGCACAG,-0.274
25,AGGAACCT,0.458

row,Sequence,PBM E-score
1,ACACAAGT,0.164
2,CTAGGCAA,0.474
3,ATGAACGC,0.145
4,AAGCGACG,-0.15
5,AAGGTAAG,0.27
6,ATGCAAGG,-0.116
7,CCTCTTGC,0.0662
8,AAAGGTTC,0.12
9,AAAGGCAA,0.486
10,AGGCAAGC,0.489
11,ACGTTGTG,0.137
12,GTTGTGTA,0.373
13,GACTGCAC,-0.0356
14,ATTGTGTG,0.0589
15,AGAGGCAC,0.465
16,GCAAGACC,-0.0597
17,ACACGTTA,0.345
18,GCTCGGAC,-0.172
19,CTTTACAA,0.326
20,GGGCATCA,-0.23
21,CGTGTTCA,0.273
22,AGGAACAT,0.422
23,AAGGTAGC,0.149
24,CAAGGCGC,0.191
25,AACATAGA,0.2

row,Sequence,PBM E-score
1,CATAGGCC,0.135
2,CAGGTGCA,0.0796
3,ACCGCGAA,-0.0635
4,TGCCTAAA,0.476
5,GCTTAACA,0.229
6,CTGTCTCA,-0.258
7,ACGTAGGA,0.184
8,ATTTACAG,0.228
9,ACTGAGAG,-0.0806
10,GATGTGTA,0.347
11,AGCGCTTG,-0.185
12,ATGTAGAG,0.252
13,ATGCACAT,0.207
14,AAAGGCGC,0.371
15,GCTACCTA,0.0719
16,GTGCATAA,0.084
17,ATCTCCGA,-0.0589
18,GAAACTCA,-0.0953
19,AGATGTTG,-0.102
20,GTTTCATA,-0.0759
21,GCGGACAC,-0.3
22,GCCAGGCC,-0.25
23,GAAGGTAC,0.438
24,ACACGTGT,0.363
25,AGGGTAGG,0.0464

row,Sequence,PBM E-score
1,ATGCAGGG,-0.153
2,CGGAACAC,0.0144
3,CGGAAAAC,0.0409
4,CTGTATAA,0.0988
5,GTGTTTTA,0.219
6,ATGCAGGA,0.0312
7,ATATGTAC,0.274
8,ACGGAACT,-0.186
9,GTGTACAC,0.344
10,AGGCATCC,0.384
11,CATTTACC,0.158
12,CGAAGTAA,0.174
13,AATGTTGA,0.162
14,AAGTGTAG,0.158
15,CATGTAAG,0.398
16,ATCTGAAA,-0.0689
17,ACCTACAC,0.258
18,AGAGAGGA,-0.246
19,AGTACCTC,-0.107
20,ATAAGGCA,0.46
21,GTAAGGTA,0.321
22,CCTATTGA,0.124
23,ATCCGGAG,-0.0342
24,GGTCCTTA,-0.152
25,AGAGAGAG,-0.326

row,Sequence,PBM E-score
1,AGTCCCCA,-0.348
2,CCGCTAAC,-0.0566
3,AACCGTAG,-0.229
4,CTAAGGAG,-0.254
5,TATTTAAA,0.231
6,AAGTGTAC,0.0824
7,ATTAAGGA,0.0441
8,CTCAGGCA,0.462
9,AGAAGGAA,0.382
10,GCCTTAAA,0.349
11,CATGTTTA,0.371
12,GCGCCAGC,0.128
13,AGCTATAA,-0.0249
14,GACATAGA,0.0532
15,AGATTACT,0.101
16,GTAAGGCA,0.464
17,AACGTGCG,0.0588
18,AGGATACA,0.157
19,GAAGGAAC,0.468
20,AAATTACA,0.365
21,CACGCTGG,-0.0203
22,GAGCCCAA,-0.136
23,ACGCGGAG,0.105
24,CCCGTTGA,-0.205
25,TAACAGAA,0.227

row,Sequence,PBM E-score
1,AGGCAGCC,0.317
2,CCGCCTTC,-0.226
3,CTACATTC,0.0249
4,ATAGGTGG,0.0389
5,GCGTTCTA,-0.106
6,GCGGCACC,-0.159
7,ATTTCCCA,-0.0389
8,CTCGTGGA,-0.234
9,CGTGTTAA,0.418
10,TCATGTCA,0.283
11,AACACTGG,0.00047
12,AAGGTAGT,-0.0675
13,ACTCCGGG,-0.248
14,AATGTAGG,0.191
15,AGGAACCG,0.442
16,CGAAGGCC,-0.0438
17,AGTACACC,0.052
18,ACAACTGG,-0.229
19,CAAAGGCG,0.233
20,CCACAAGG,0.094
21,AATGTCTG,-0.0738
22,TATAGGCA,0.482
23,GCTAGGCA,0.446
24,TAGCCAAA,-0.0612
